The structures appear in SMILES notation.

Here are results for 39 molecules from ChEMBL document CHEMBL3988442, “University of Dundee, Small-Polar-MMV Screening Library” (2021).

The target in the test is AMP-activated protein kinase, AMPK (Homo sapiens) (UniProt P54646+O43741+P54619+Q9UGJ0+Q9Y478+Q13131+Q9UGI9). Kind of test: AMP-dependent Kinase enzyme assay. An in vitro enzyme assay that detects ADP turnover that is directly proportional to AMPK activity. This uses naive AMPK that is activated during the assay with MK-8722. The class given is functional. Further details: scale not given: direction of the effect not stated beside the values. To be noted: 30 µM.
Consider `COC(=O)c1ccoc1CN(C)CC(=O)NC1CCS(=O)(=O)C1` (centres undefined), for which the Percent Effect is -0.853%. On to `Cc1cccc(C(=O)N2CC(=O)N(c3ccccc3Cl)CC2C)n1` (centres undefined), for which the Percent Effect was 20.1%.

Consider `Cc1ccccc1Cc1nc(CSc2nnc(N)n2C)no1`, for which the Percent Effect came out at 2.88%. The figure for `Fc1ccccc1OC1CCN(CCn2cc3ccccc3n2)CC1` is 6.19%. The figure for `COc1ccc(NC(=O)c2cnc(C3CCN(C)CC3)nc2C)cc1` is 3.65%; for `O=c1cc(N2CCCCC2)cnn1Cc1noc(C2CCCO2)n1` (centres undefined) it is 4.71%; for `COCCCC1CCCN(Cc2c(C)ccc3ncccc23)C1` (centres undefined) it is -4.38%. The figure for `CC(NCc1cnc(N2CCOCC2)nc1)c1ccc(Cl)s1` (centres undefined) is 10.3%. For `O=C(NCCNCc1cccc2c1OCCCO2)C1CCCC1`, the Percent Effect is -0.551%.

For the molecule `O=C(CCn1ccnn1)N1CCCC(n2cncn2)C1` (centres undefined), the Percent Effect is 14.6%.

For `OC(CNCc1nnc2ccccn12)c1ccc2c(c1)OCO2` (centres undefined), the Percent Effect worked out at 9.33%. The figure for `Cc1ccc(C)c(CC(=O)NC2CCS(=O)(=O)CC2)c1` is -4.86%; for `CCC(=O)Nc1cccc(OCC(=O)N2C[C@H]3CC[C@H]2C3)c1` it is -10.8%. The figure for `Cc1ccc(-c2ccccc2CC2(C(=O)NC(C)C)CCCNC2)cc1` (centres undefined) is 6.43%; for `CCc1onc(C)c1C(=O)N1CCN(c2ncc3c(n2)CCOC3)CC1` it is 13%. The figure for `Cc1nc(C2CCCNC2)cc(N2CCc3nc(N)sc3C2)n1` (centres undefined) is 3.73%. For the molecule `Cc1ccc(-c2cc(CN(CC(N)=O)CC(C)C)on2)cc1`, the Percent Effect was -6.41%. The figure for `CN(CC(=O)NCC(F)(F)F)Cc1cccc2c1OCCO2` is 3.65%.

`Cc1nccn1CC1CCCN(C(=O)Cc2ccsc2)C1` (centres undefined): the Percent Effect is 0.964%. The figure for `NC(=O)COc1cccc(Cn2cccn2)c1` is -6.59%. The figure for `CCN(CC)S(=O)(=O)c1ccc(NC(=O)C(C)(C)C)cc1` is 3.46%. The figure for `CC(C)CC(=O)N1Cc2ccccc2CC1C(=O)Nc1nccs1` (centres undefined) is -4.39%; for `CCc1noc(C(C)N2CCc3c(ncn3C3CC3)C2)n1` (centres undefined) it is 14.3%.

With `Cc1nc(OCC(=O)N2CCCC2)cc(-n2cccn2)n1`, the Percent Effect is 3.39%.

Consider `COc1cccc(-c2nc(CNCc3cccnc3)cs2)c1`, for which the Percent Effect is -1.6%. For the molecule `Cc1nn(C)c2nc(N3CCCCC3c3ccc(F)cc3)sc12` (centres undefined), the Percent Effect amounted to 3.9%. Consider `Cc1cc(C)c2c(NC(C)c3nncn3C3CCCC3)ncnc2n1` (centres undefined), for which the Percent Effect came to 4.35%. The figure for `CC(C)C(=O)Nc1cccc(CNC(=O)CSCc2ccccn2)c1` is 1.74%; for `Cc1cc(C(=O)N2CC[C@H](N3CCN(C)CC3)[C@H](CCCO)C2)n(C)n1` it is 10.5%. The figure for `Cn1cc(CNCCNc2ncc(Cl)cc2Cl)cn1` is -10.3%; for `O=C(CC1CCc2ccccc21)NC1(C(=O)O)CCCC1` (centres undefined) it is -6.64%; for `Cc1sc2ncnc(N3CCCC3Cn3cccn3)c2c1C` (centres undefined) it is 3.42%. The figure for `CN1C[C@@H]2CC[C@H](C1)N(Cc1ccccc1OCCN1CCOCC1)C2` is -106%; for `CC(C)C(CCO)NC(=O)Nc1ccc(-c2csnn2)cc1` (centres undefined) it is 13.2%. Turning to `CS(=O)(=O)N1CCC(CNc2cc(Cl)ccc2C#N)CC1`, the Percent Effect worked out at 7.86%. The figure for `CCOCCNC(=O)CCC1CCCO1` (centres undefined) is 2.99%; for `c1ccc(N2CCC(OCC3CCCCO3)CC2)nc1` (centres undefined) it is 6.76%.

As to `NC(=O)c1csc(N2C[C@@H](CN3CCOCC3)[C@@H](CO)C2)n1`, the Percent Effect turned out to be 3.19%. The figure for `COCC1CCN(C(=O)c2cc(O)nc(CC(C)C)c2)CC1` is -1.75%.
